Experimental data: article PMC7862700, “An all-to-all approach to the identification of sequence-specific readers for epigenetic DNA modifications on cytosine”

Legend:
Assay in all cases: DAPPL (digital affinity profiling via proximity ligation, sequencing); 10 mM Tris-HCl pH 7.5, 50 mM NaCl, 1 mM DTT, 4% glycerol, room temperature, 30 min; GST-TFs on glutathione beads, 16-mer random dsDNA library, 0.1% formaldehyde crosslink after washing; high values mean tight binding
Details in all cases: protein: recombinant; tags: N-terminal GST; dsDNA, one strand shown
[1] = biological target: T1, FLI1 (Homo sapiens, UniProt Q01543 1-452)
T1 sequence: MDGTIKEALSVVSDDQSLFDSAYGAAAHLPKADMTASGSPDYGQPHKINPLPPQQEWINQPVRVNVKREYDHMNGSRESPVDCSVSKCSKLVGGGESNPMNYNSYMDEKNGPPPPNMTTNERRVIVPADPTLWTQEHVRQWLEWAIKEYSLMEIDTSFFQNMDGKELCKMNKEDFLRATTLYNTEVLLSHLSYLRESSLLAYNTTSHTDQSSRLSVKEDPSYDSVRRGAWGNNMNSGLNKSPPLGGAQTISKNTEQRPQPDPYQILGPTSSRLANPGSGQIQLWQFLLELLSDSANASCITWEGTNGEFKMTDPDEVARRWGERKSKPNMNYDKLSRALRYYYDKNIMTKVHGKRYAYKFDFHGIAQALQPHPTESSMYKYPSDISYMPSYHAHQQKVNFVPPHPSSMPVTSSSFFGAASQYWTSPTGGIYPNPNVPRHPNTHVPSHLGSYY
Outline: (§1)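 Yeast served to express human transcription factors as GST fusions, which were then captured on glutathione beads and labelled with DNA barcodes. Pooled with a tag-only sample, they were incubated with 200 nmole of a 16-mer random double-stranded DNA library for 30 min at room temperature in Tris/NaCl/DTT/glycerol buffer, washed, crosslinked with 0.1% formaldehyde, ligated by proximity, amplified by PCR and sequenced. Dividing each hexamer's read frequency for a factor by its frequency for the tag-only sample gives the binding signal.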

[2] = biological target: T2, ELK1 (Homo sapiens, UniProt P19419 1-428)
T2 sequence: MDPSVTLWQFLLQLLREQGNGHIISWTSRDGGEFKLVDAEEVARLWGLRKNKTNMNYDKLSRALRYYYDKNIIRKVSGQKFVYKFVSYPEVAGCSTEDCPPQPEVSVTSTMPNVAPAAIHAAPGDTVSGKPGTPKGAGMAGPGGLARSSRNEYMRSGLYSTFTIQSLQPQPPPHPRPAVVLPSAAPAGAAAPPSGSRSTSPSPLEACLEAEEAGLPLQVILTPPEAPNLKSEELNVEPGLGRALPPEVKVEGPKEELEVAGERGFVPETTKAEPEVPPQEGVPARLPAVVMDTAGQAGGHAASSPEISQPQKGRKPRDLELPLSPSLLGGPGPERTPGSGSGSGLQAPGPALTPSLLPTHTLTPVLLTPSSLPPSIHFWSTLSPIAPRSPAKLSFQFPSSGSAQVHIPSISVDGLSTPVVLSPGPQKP
Outline: as §1

[3] = biological target: T3, GABPA (Homo sapiens, UniProt Q06546 1-454)
T3 sequence: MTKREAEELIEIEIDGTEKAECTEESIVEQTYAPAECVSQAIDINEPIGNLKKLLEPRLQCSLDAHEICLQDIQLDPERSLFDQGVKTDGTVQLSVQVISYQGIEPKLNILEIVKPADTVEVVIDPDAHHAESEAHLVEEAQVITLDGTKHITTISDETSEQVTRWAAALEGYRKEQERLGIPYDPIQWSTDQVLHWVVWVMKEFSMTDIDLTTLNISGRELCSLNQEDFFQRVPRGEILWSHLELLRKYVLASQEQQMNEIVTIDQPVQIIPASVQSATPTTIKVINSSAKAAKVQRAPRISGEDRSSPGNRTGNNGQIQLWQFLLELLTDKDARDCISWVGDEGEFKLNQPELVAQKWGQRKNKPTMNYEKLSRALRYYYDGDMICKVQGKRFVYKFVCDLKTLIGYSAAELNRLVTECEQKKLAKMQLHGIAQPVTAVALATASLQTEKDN
Outline: as §1

[4] = biological target: T4, ERG (Homo sapiens, UniProt P11308 1-479)
T4 sequence: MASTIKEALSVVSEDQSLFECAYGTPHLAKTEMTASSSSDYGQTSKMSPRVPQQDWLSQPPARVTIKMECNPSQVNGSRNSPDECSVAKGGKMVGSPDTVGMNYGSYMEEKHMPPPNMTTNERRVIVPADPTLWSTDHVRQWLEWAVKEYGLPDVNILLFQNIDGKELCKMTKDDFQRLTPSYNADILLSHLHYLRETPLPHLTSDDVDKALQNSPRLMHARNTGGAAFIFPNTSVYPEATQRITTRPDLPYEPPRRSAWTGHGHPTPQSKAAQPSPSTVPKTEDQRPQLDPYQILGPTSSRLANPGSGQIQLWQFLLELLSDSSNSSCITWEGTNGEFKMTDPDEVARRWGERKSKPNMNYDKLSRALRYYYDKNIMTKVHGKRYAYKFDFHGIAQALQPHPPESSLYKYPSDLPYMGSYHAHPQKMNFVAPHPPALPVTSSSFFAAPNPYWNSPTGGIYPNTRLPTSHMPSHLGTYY
Outline: as §1

[5] = biological target: ELF1 (Homo sapiens, UniProt P32519 1-619)
Sequence of ELF1 (P32519 whole entry): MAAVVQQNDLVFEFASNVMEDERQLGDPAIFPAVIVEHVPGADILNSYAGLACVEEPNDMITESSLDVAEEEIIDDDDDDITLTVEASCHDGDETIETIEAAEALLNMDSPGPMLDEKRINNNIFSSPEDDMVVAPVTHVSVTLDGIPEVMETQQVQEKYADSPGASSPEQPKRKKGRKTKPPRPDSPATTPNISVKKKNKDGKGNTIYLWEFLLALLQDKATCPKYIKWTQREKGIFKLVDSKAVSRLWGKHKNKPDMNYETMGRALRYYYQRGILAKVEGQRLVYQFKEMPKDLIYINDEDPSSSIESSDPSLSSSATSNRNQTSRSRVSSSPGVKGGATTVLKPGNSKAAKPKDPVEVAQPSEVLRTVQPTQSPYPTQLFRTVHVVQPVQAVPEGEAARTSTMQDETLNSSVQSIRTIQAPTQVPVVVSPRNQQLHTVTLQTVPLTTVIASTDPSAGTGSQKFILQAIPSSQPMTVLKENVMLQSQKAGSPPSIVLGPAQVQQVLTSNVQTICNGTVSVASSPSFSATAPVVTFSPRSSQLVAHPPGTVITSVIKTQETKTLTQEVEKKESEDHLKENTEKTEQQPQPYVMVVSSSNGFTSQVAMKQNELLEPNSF
Outline: as §1

[6] = biological target: T5, EHF (Homo sapiens, UniProt Q9NZC4 1-300)
T5 sequence: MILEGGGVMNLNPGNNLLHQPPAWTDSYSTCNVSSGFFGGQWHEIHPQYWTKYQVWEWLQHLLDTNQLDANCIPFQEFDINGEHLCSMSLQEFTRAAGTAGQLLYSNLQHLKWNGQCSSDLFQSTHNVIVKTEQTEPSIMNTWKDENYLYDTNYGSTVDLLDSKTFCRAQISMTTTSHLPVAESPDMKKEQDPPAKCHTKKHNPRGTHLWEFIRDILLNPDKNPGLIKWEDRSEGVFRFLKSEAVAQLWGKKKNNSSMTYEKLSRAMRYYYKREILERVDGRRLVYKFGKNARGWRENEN
Outline: as §1

[7] = biological target: SPI1 (Homo sapiens, UniProt P17947 1-270)
Outline: as §1

[8] = biological target: SPIB (Homo sapiens, UniProt Q01892 1-262)
Sequence of SPIB (Q01892 whole entry): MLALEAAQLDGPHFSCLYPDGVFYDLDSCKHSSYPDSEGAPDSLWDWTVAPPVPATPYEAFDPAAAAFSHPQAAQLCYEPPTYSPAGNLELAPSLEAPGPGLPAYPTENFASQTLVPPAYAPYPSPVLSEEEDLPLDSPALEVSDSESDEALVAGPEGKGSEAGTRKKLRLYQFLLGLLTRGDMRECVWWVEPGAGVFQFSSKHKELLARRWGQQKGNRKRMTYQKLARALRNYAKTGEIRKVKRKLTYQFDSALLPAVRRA
Outline: as §1

[9] = biological target: T6, ELK3 (Homo sapiens, UniProt P41970 1-407)
T6 sequence: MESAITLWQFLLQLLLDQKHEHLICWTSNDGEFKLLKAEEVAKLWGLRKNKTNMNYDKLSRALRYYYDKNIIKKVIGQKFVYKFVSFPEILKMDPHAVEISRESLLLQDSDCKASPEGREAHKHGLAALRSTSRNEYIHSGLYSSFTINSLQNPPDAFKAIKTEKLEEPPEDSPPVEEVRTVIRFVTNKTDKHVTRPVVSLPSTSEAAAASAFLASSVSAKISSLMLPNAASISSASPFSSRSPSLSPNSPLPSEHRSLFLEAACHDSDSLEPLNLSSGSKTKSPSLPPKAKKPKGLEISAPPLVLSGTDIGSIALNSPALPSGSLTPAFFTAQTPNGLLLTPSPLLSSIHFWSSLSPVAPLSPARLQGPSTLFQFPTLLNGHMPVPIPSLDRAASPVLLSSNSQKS
Outline: as §1

[10] = biological target: T7, FEV (Homo sapiens, UniProt Q99581 1-238)
T7 sequence: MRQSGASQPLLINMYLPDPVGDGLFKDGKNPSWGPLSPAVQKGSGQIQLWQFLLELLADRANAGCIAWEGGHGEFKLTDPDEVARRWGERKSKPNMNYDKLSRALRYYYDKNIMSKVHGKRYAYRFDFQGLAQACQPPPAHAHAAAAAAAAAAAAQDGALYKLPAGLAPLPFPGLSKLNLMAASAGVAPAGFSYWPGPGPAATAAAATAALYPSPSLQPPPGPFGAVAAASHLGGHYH
Outline: as §1

[11] = biological target: ETV5 (Homo sapiens, UniProt P41161 1-510)
Sequence of ETV5 (P41161 whole entry): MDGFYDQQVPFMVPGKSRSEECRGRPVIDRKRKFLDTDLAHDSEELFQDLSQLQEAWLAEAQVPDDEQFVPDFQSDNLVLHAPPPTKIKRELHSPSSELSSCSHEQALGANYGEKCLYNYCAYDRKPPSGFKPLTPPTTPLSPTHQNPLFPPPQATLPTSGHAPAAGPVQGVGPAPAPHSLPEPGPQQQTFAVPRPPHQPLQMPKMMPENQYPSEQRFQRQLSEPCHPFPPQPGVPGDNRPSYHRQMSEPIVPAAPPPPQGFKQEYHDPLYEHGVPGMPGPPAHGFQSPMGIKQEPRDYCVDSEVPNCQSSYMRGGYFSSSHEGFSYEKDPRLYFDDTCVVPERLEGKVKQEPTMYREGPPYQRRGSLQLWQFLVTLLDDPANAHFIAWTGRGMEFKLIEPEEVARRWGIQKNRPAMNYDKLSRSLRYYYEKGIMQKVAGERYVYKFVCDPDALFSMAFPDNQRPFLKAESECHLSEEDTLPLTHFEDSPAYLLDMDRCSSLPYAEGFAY
Outline: as §1

[12] = biological target: T8, SPIC (Homo sapiens, UniProt Q8N5J4 1-248)
T8 sequence: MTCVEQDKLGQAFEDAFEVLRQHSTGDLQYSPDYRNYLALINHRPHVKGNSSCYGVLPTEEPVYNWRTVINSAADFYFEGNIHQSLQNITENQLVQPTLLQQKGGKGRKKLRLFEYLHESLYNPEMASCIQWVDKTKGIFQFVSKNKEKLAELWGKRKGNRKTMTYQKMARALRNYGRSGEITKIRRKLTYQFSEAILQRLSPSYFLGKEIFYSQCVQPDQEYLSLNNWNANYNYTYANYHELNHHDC
Outline: as §1

[13] = biological target: ELF4 (Homo sapiens, UniProt Q99607 1-663)
Sequence of ELF4 (Q99607 whole entry): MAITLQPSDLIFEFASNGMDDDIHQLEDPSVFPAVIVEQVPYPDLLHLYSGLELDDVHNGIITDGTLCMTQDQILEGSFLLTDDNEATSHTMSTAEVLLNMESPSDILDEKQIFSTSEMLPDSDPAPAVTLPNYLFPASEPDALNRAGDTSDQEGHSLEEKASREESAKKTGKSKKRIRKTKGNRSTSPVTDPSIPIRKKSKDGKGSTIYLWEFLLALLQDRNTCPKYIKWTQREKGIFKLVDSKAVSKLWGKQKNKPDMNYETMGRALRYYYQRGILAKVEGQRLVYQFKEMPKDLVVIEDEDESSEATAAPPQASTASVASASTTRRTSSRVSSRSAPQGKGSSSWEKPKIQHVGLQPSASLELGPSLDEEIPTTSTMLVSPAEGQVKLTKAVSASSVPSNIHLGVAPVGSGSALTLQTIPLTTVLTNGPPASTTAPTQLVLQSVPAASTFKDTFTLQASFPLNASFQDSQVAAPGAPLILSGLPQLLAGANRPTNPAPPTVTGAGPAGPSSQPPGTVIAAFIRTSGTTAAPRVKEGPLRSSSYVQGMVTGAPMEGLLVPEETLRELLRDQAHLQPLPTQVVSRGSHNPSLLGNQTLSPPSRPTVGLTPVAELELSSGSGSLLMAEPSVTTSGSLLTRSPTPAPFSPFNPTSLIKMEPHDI
Outline: as §1

[14] = biological target: T9, ELK4 (Homo sapiens, UniProt P28324-2 1-405)
T9 sequence: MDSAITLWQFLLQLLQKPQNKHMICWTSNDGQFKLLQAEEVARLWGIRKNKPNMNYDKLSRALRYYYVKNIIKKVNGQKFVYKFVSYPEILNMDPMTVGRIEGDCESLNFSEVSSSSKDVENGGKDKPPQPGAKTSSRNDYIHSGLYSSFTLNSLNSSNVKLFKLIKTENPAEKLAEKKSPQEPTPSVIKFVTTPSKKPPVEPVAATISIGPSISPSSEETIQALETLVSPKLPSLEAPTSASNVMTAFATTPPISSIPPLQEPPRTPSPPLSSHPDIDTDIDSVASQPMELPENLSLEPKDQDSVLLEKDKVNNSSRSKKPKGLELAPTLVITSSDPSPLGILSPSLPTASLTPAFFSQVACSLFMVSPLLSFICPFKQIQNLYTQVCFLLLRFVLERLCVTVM
Outline: as §1

[15] = biological target: T10, ETV2 (Homo sapiens, UniProt O00321 1-342)
T10 sequence: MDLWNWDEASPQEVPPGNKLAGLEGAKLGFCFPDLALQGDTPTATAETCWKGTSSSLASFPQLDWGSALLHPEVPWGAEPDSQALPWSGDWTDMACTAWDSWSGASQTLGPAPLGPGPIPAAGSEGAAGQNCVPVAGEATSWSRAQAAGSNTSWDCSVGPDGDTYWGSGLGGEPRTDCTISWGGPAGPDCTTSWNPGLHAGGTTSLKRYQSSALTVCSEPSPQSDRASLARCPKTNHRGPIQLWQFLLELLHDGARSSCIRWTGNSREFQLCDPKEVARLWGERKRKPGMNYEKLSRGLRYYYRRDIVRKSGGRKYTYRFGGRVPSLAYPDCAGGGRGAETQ
Outline: as §1

[16] = biological target: T11, ELF3 (Homo sapiens, UniProt P78545 1-371)
T11 sequence: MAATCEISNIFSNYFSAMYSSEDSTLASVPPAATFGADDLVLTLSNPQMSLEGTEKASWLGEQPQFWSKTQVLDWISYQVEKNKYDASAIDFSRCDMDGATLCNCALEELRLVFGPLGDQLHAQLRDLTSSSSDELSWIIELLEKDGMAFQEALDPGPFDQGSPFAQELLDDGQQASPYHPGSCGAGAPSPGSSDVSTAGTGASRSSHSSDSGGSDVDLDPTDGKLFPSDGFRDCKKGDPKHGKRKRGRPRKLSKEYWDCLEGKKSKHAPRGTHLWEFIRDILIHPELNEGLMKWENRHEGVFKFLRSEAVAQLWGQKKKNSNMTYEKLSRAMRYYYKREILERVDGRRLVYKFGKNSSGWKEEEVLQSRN
Outline: as §1

[17] = biological target: ETV1 (Homo sapiens, UniProt P50549 1-477)
Sequence of ETV1 (P50549 whole entry): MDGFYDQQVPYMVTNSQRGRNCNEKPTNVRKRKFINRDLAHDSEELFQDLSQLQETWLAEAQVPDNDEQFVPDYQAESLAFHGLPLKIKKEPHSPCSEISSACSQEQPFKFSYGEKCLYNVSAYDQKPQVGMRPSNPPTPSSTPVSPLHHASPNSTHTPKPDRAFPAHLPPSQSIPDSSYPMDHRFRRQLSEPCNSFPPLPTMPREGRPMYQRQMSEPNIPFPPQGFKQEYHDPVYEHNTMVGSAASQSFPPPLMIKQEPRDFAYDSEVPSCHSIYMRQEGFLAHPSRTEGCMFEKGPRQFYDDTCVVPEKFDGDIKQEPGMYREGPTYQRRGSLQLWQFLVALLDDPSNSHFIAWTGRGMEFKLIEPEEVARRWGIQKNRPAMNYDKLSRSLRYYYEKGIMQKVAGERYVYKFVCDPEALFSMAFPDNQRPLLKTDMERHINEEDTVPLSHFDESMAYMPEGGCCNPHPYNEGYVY
Outline: as §1

Sequence	binding signal [1]	binding signal [2]	binding signal [3]	binding signal [4]	binding signal [5]	binding signal [6]	binding signal [7]	binding signal [8]	binding signal [9]	binding signal [10]	binding signal [11]	binding signal [12]	binding signal [13]	binding signal [14]	binding signal [15]	binding signal [16]	binding signal [17]
GTCCTC	1.15 fold enrichment (6-mer frequency, TF over GST control)	1.22 fold enrichment (6-mer frequency, TF over GST control)	1.17 fold enrichment (6-mer frequency, TF over GST control)	1.21 fold enrichment (6-mer frequency, TF over GST control)	1.18 fold enrichment (6-mer frequency, TF over GST control)	1.28 fold enrichment (6-mer frequency, TF over GST control)	1.25 fold enrichment (6-mer frequency, TF over GST control)	1.21 fold enrichment (6-mer frequency, TF over GST control)	1.22 fold enrichment (6-mer frequency, TF over GST control)	1.12 fold enrichment (6-mer frequency, TF over GST control)	1.21 fold enrichment (6-mer frequency, TF over GST control)	1.14 fold enrichment (6-mer frequency, TF over GST control)	1.27 fold enrichment (6-mer frequency, TF over GST control)	1.34 fold enrichment (6-mer frequency, TF over GST control)	1.4 fold enrichment (6-mer frequency, TF over GST control)	1.16 fold enrichment (6-mer frequency, TF over GST control)	1.25 fold enrichment (6-mer frequency, TF over GST control)
CGGAAA	1.89 fold enrichment (6-mer frequency, TF over GST control)	2.13 fold enrichment (6-mer frequency, TF over GST control)	1.88 fold enrichment (6-mer frequency, TF over GST control)	2.63 fold enrichment (6-mer frequency, TF over GST control)	1.87 fold enrichment (6-mer frequency, TF over GST control)	2.31 fold enrichment (6-mer frequency, TF over GST control)	1.89 fold enrichment (6-mer frequency, TF over GST control)	2.22 fold enrichment (6-mer frequency, TF over GST control)	2.28 fold enrichment (6-mer frequency, TF over GST control)	3.21 fold enrichment (6-mer frequency, TF over GST control)	2.32 fold enrichment (6-mer frequency, TF over GST control)	1.94 fold enrichment (6-mer frequency, TF over GST control)	1.84 fold enrichment (6-mer frequency, TF over GST control)	1.55 fold enrichment (6-mer frequency, TF over GST control)	2 fold enrichment (6-mer frequency, TF over GST control)	2.13 fold enrichment (6-mer frequency, TF over GST control)	2.17 fold enrichment (6-mer frequency, TF over GST control)
CCACAT	1.2 fold enrichment (6-mer frequency, TF over GST control)	1.3 fold enrichment (6-mer frequency, TF over GST control)	1.12 fold enrichment (6-mer frequency, TF over GST control)	1.15 fold enrichment (6-mer frequency, TF over GST control)	1.25 fold enrichment (6-mer frequency, TF over GST control)	1.21 fold enrichment (6-mer frequency, TF over GST control)	1.07 fold enrichment (6-mer frequency, TF over GST control)	1.16 fold enrichment (6-mer frequency, TF over GST control)	1.14 fold enrichment (6-mer frequency, TF over GST control)	1.27 fold enrichment (6-mer frequency, TF over GST control)	1.17 fold enrichment (6-mer frequency, TF over GST control)	1.29 fold enrichment (6-mer frequency, TF over GST control)	1.21 fold enrichment (6-mer frequency, TF over GST control)	1.28 fold enrichment (6-mer frequency, TF over GST control)	1.17 fold enrichment (6-mer frequency, TF over GST control)	1.17 fold enrichment (6-mer frequency, TF over GST control)	1.21 fold enrichment (6-mer frequency, TF over GST control)
